Here are results for 9 compounds from PubChem BioAssay (EPA / NIEHS).

The structures appear in SMILES notation. Inconclusive results are not listed. More than one record can exist for a structure, and the calls need not agree. Active and inactive are the calls of the source. The calls were made as follows, unless noted: active = hit-call score of the fitted dose curve at least 0.9, where 1 is the maximum; inactive = score below 0.9.

The nature of assay [1]: ATG_Sox_CIS: Attagene CIS-FACTORIAL HepG2 Assay for human SRY-box transcription factor (SOX) (AID 2282960). The conditions noted are these: HepG2 Attagene cis-factorial SOX reporter, mRNA; actives raise or lower the signal. An outline of the steps: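 HepG2, cis reporter units, 24 h exposure. Reporter mRNA: RT-PCR → FAM labelling → HpaI → CE fluorescence. Bidirectional fit vs DMSO.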

The target of assay [2] is Transcription factor Sp1 (Homo sapiens) (UniProt P08047). As to the kind of experiment: ATG_Sp1_CIS: Attagene CIS-FACTORIAL HepG2 Assay for human Specificity Protein 1 (Sp1) (AID 2282961). Conditions: HepG2 Sp1 cis-reporter transcription, actives raise or lower the signal. An outline of the steps:
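Liver-derived HepG2 cells, cis-element reporter library, 24 h treatment; RNA isolated, cDNA amplified with reporter-specific primers, FAM-labeled fragments sized on capillary analyzer. DMSO baseline, bidirectional curve fit.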

The nature of assay [3]: ATG_SREBP_CIS: Attagene CIS-FACTORIAL HepG2 Assay for human Sterol Regulatory Element Binding (SREBP) (AID 2282962). Conditions: HepG2 Attagene cis-factorial SREBP reporter, mRNA; actives raise or lower the signal. An outline of the steps:
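Readout: fluorescent reporter-transcript peaks resolved by capillary electrophoresis after RT-PCR. Cells were human HepG2 carrying transfected cis-promoter reporter constructs, dosed for 24 h. Gain or loss of signal was fitted against DMSO controls.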

Assay [4] concerns the target Signal transducer and activator of transcription 3 (Homo sapiens) (UniProt P40763). Put plainly: ATG_STAT3_CIS: Attagene CIS-FACTORIAL HepG2 Assay for human Signal Transducer and Activator of Transcription 3 (STAT3) (AID 2282963). The conditions noted are these: HepG2, Attagene cis-factorial STAT3 reporter transcription; actives raise or lower the signal. In short, it runs like this:
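Readout: fluorescent reporter mRNA fragments resolved by capillary electrophoresis. Setup: HepG2 transfected with MRTUs reporting endogenous transcription-factor activity, dosed 24 h. Gain or loss of signal fitted bidirectionally against DMSO control.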

The nature of assay [5]: ATG_TA_CIS: Attagene CIS-FACTORIAL HepG2 Assay for human TA Basal Promoter (AID 2282964). The conditions noted are these: HepG2 Attagene CIS-factorial TA basal promoter reporter; actives raise or lower the signal. An outline of the steps: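 Steps: transfect HepG2 with MRTUs; dose 24 h; isolate RNA, DNase-treat, reverse-transcribe; PCR and FAM-label reporter cDNA; digest with HpaI 2h at 37 C; run capillary electrophoresis. Activity fitted both directions against DMSO.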

Assay [6] can be described thus: ATG_TCF_b_cat_CIS: Attagene CIS-FACTORIAL HepG2 Assay for human T-Cell-Factor with beta-catenin (TCF/b-cat) (AID 2282965). Conditions: HepG2 TCF/beta-catenin cis-reporter transcription, actives raise or lower the signal. In short, it runs like this:
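Cells of the HepG2 line carry transiently transfected reporter units whose promoters respond to endogenous factors. Twenty-four hours post-dosing, reporter mRNA induction is measured by fluorescent RT-PCR and capillary electrophoresis, with DMSO as baseline.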

Assay [7] can be described thus: ATG_TAL_CIS: Attagene CIS-FACTORIAL HepG2 Assay for human TAL Basal Promoter (AID 2282966).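 Also: background control endpoint measuring basal TAL promoter reporter mRNA not a specific factor.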 Conditions: HepG2 Attagene cis-factorial TAL promoter reporter; actives raise or lower the signal. An outline of the steps:
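Transiently transfected HepG2 (cis-regulated reporter units), 24 h treatment, mRNA read by fluorescent CE after RT-PCR; bidirectional fit, DMSO baseline.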

The nature of assay [8]: ATG_TGFb_CIS: Attagene CIS-FACTORIAL HepG2 Assay for human Transforming Growth Factor (TGF) (AID 2282967). Conditions: HepG2 Attagene CIS TGFb reporter, mRNA transcription; actives raise or lower the signal. In short, it runs like this:
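Cells were dosed for 24 hours, after which total RNA was reverse-transcribed and reporter sequences amplified, labeled and sized by capillary electrophoresis. Activity was fitted in both directions against DMSO.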

Assay [9] is described as follows: ATG_VDRE_CIS: Attagene CIS-FACTORIAL HepG2 Assay for human Vitamin D Receptor Element (VDRE) (AID 2282968). Conditions: HepG2 VDRE cis-reporter transcription, actives raise or lower the signal. An outline of the steps: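 Transient MRTU transfection of HepG2, 24 h compound exposure. Readout: reporter transcripts via RT-PCR and capillary electrophoresis, fluorescence. Bidirectional fit vs DMSO.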

The target in assay [10] is X-box-binding protein 1 (Homo sapiens) (UniProt P17861). As to the kind of experiment: ATG_Xbp1_CIS: Attagene CIS-FACTORIAL HepG2 Assay for human X-box Binding Protein 1 (XBP1) (AID 2282972). The conditions noted are these: HepG2 XBP1 cis-element reporter, Attagene multiplex; actives raise or lower the signal. In short, it runs like this: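 Read-out: fluorescent reporter mRNA fragments resolved by capillary electrophoresis after RT-PCR. Human HepG2 liver cells carried transfected cis-promoter reporter units and were exposed to chemicals for 24 hours. Gain or loss of signal fitted relative to DMSO baseline.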
Sequence of X-box-binding protein 1 (Homo sapiens) (P17861 whole entry, looked up, the tested form may be a part): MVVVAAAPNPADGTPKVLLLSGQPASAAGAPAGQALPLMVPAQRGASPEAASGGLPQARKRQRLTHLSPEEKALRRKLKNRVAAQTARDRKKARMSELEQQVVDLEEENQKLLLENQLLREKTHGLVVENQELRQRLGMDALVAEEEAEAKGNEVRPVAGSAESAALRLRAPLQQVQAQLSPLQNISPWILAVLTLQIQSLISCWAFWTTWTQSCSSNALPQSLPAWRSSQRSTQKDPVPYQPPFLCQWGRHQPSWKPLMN

In assay [11] the target is Oxysterols receptor LXR-alpha (Homo sapiens) (UniProt Q13133). Put plainly: ATG_LXRa_TRANS: Attagene TRANS-FACTORIAL HepG2 Assay for human Liver X Receptor alpha (LXRa) (AID 2282980; active = hit-call score of the fitted dose curve at least 0.9, where 1 is the maximum). Conditions: HepG2 Attagene TRANS reporter, LXRa transactivation. In short, it runs like this:
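HepG2 cells were transiently transfected with multiplexed reporter units driven by chimeric LXRa–GAL4 fusion proteins, then dosed for 24 h. Reporter mRNA was quantified by RT-PCR, fluorescent labelling and capillary electrophoresis; gain of signal fitted against DMSO baseline.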

Assay [12] concerns the target Oxysterols receptor LXR-beta (Homo sapiens) (UniProt P55055). Put plainly: ATG_LXRb_TRANS: Attagene TRANS-FACTORIAL HepG2 Assay for human Liver X Receptor beta (LXRb) (AID 2282981; active = hit-call score of the fitted dose curve at least 0.9, where 1 is the maximum). The conditions noted are these: HepG2 Attagene TRANS GAL4-LXRb reporter, mRNA. In short, it runs like this: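 Readout: fluorescent reporter mRNA fragments resolved by capillary electrophoresis after RT-PCR. System: transiently transfected human HepG2, exogenous LXRb-Gal4 chimera driving GAL4-UAS reporter, 24 h dosing. Activity fitted upward against DMSO baseline.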

Assay [13] concerns the target Nuclear receptor subfamily 1 group I member 3 (Homo sapiens) (UniProt Q14994). As to the kind of experiment: ATG_CAR_TRANS: Attagene TRANS-FACTORIAL HepG2 Assay for human Constitutive Androstane Receptor (CAR) (AID 2282969; active = hit-call score of the fitted dose curve at least 0.9, where 1 is the maximum;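 also: activators raise reporter mRNA above DMSO so AC50 marks induction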). Conditions: HepG2 Attagene TRANS-FACTORIAL CAR reporter. An outline of the steps: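 Transiently transfected HepG2, multiplex TRANS reporters (CAR-Gal4 chimera driving GAL4-UAS reporter). 24 h dosing. Readout: reporter transcript by RT-PCR + capillary electrophoresis, fluorescence intensity; positive direction vs DMSO.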

Assay [14] deals with Androgen receptor (Homo sapiens) (UniProt P10275). As to the kind of experiment: ATG_AR_TRANS: Attagene TRANS-FACTORIAL HepG2 Assay for human Androgen Receptor (AR) (AID 2282973; active = hit-call score of the fitted dose curve at least 0.9, where 1 is the maximum). Conditions: HepG2 Attagene TRANS-FACTORIAL AR reporter transcription. An outline of the steps:
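HepG2 cells transiently transfected with multiplexed GAL4-UAS reporter units and chimeric NR-Gal4 fusion; 24 h compound exposure. Reporter mRNA measured by RT-PCR, 6-FAM labelling, HpaI digestion and capillary electrophoresis; gain-of-signal fitted relative to DMSO baseline.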

Assay [15] is described as follows: ATG_M_19_TRANS: Attagene TRANS-FACTORIAL HepG2 Assay for M19 Transcription Factor (Internal Marker) (AID 2282974; active = hit-call score of the fitted dose curve at least 0.9, where 1 is the maximum). Conditions: HepG2 Attagene TRANS-FACTORIAL M19 internal marker reporter. An outline of the steps:
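Transfected HepG2 (GAL4-UAS MRTUs), 24 h compound, TriZol RNA, DNase-treated RT, reporter PCR, FAM label, HpaI digest, CE fluorescence; gain vs DMSO.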

A short description of assay [16]: ATG_GAL4_TRANS: Attagene TRANS-FACTORIAL HepG2 Assay for GAL4 (Internal Marker) (AID 2282976; active = hit-call score of the fitted dose curve at least 0.9, where 1 is the maximum). The conditions noted are these: HepG2 Attagene TRANS GAL4 internal marker reporter. An outline of the steps: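 HepG2 cells transiently transfected with multiplexed GAL4-UAS reporter constructs were dosed for 24 h. Reporter mRNA was measured by RT-PCR, 6-FAM primer extension, HpaI digestion and capillary electrophoresis, and gain of signal was fitted relative to DMSO.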

The target in assay [17] is Glucocorticoid receptor (Homo sapiens) (UniProt P04150). Put plainly: ATG_GR_TRANS: Attagene TRANS-FACTORIAL HepG2 Assay for human Glucocorticoid Receptor (GR) (AID 2282978; active = hit-call score of the fitted dose curve at least 0.9, where 1 is the maximum;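 also: activators score as hits since higher reporter transcript over DMSO is fitted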). The conditions noted are these: HepG2 Attagene TRANS GR reporter, mRNA transcription. An outline of the steps: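 After 24 h incubation with test chemical, transfected HepG2 cells were lysed for RNA; reporter cDNA was amplified, FAM-labelled, HpaI-digested and sized on a capillary analyser. Signal gain relative to DMSO was scored.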
Sequence of Glucocorticoid receptor (Homo sapiens) (P04150 whole entry, looked up): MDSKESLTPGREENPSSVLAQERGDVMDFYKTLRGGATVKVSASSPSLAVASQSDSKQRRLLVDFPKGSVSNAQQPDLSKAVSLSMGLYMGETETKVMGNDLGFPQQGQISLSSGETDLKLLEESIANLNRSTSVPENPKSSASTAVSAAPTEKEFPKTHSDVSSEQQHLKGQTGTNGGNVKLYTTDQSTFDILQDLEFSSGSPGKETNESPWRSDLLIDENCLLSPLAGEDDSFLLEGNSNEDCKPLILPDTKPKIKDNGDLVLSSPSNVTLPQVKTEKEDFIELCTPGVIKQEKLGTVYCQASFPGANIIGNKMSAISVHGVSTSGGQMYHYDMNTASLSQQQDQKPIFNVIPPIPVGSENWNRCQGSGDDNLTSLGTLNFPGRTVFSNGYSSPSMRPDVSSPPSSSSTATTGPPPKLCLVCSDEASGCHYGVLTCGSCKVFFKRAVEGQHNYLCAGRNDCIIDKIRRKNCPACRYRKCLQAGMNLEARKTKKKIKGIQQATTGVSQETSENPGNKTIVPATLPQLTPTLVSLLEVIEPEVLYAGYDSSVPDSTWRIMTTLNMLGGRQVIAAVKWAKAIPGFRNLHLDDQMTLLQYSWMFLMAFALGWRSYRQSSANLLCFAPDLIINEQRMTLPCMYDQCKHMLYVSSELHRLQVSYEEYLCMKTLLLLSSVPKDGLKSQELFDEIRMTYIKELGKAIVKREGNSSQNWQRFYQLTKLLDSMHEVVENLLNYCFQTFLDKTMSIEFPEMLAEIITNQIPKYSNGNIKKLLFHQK

The target of assay [18] is Estrogen receptor (Homo sapiens) (UniProt P03372). Put plainly: ATG_ERa_TRANS: Attagene TRANS-FACTORIAL HepG2 Assay for human Estrogen Receptor alpha (ERa) (AID 2282970; active = hit-call score of the fitted dose curve at least 0.9, where 1 is the maximum). Conditions: HepG2 Attagene TRANS ERa GAL4 reporter, mRNA. In short, it runs like this: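 One of 30 multiplexed endpoints from a HepG2 TRANS system, this one reports ERa-Gal4-driven reporter mRNA. Transcripts were quantified 24 hours post-dosing by fluorescent RT-PCR and capillary electrophoresis, with activity scored as induction over DMSO.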
Sequence of Estrogen receptor (Homo sapiens) (P03372 whole entry, looked up, the tested form may be a part): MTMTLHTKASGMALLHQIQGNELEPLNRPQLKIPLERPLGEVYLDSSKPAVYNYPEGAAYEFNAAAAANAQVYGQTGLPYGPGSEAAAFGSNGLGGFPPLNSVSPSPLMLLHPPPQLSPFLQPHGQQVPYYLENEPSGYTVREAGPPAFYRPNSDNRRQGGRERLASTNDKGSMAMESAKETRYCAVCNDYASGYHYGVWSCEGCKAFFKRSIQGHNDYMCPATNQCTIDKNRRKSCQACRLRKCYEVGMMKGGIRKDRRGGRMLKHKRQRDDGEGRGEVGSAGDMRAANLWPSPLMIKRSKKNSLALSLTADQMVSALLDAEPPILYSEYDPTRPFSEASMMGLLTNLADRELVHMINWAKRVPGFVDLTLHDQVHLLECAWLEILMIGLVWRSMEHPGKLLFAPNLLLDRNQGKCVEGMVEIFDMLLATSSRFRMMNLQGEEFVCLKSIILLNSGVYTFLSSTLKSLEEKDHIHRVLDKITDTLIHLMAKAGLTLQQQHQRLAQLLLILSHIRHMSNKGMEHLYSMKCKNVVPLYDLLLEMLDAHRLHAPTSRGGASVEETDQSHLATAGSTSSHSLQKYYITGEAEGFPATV

The target of assay [19] is Steroid hormone receptor ERR1 (Homo sapiens) (UniProt P11474). As to the kind of experiment: ATG_ERRa_TRANS: Attagene TRANS-FACTORIAL HepG2 Assay for human Estrogen-Related Receptor alpha (ERRa) (AID 2282971; active = hit-call score of the fitted dose curve at least 0.9, where 1 is the maximum). The conditions noted are these: HepG2 Attagene TRANS reporter, ERRa transactivation. An outline of the steps:
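HepG2 cells transiently transfected with multiplexed GAL4-UAS reporter units reading chimeric ERRa-Gal4 activity; 24 h compound exposure. Reporter mRNA measured by RT-PCR, 6-FAM labelling, HpaI digest and capillary electrophoresis; gain of signal fitted versus DMSO baseline.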

Sequence of Oxysterols receptor LXR-beta (Homo sapiens) (P55055 whole entry, looked up, the tested form may be a part): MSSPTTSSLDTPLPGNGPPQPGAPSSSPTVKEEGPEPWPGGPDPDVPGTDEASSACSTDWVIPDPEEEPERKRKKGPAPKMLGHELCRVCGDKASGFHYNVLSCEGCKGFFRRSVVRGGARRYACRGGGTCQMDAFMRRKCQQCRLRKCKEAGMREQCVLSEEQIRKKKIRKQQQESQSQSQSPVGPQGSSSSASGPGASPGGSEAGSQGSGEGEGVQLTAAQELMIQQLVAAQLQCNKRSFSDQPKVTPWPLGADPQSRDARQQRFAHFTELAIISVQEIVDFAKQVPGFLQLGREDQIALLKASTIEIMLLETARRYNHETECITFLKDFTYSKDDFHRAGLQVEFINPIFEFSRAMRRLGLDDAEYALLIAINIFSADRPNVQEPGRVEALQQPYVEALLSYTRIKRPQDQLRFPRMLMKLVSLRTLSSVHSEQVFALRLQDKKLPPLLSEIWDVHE
Sequence of Oxysterols receptor LXR-alpha (Homo sapiens) (Q13133 whole entry, looked up, the tested form may be a part): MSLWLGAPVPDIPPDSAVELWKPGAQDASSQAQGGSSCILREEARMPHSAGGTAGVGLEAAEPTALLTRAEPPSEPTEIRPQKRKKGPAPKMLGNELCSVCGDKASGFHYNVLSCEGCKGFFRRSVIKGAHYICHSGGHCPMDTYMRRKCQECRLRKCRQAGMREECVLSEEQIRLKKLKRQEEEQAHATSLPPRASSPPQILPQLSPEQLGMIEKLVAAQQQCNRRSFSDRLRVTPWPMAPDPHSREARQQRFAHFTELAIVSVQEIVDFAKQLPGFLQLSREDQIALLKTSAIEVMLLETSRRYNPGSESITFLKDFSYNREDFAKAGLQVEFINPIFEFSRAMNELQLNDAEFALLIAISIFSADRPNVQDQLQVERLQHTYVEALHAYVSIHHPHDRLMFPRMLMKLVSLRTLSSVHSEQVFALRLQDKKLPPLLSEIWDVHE
Sequence of Signal transducer and activator of transcription 3 (Homo sapiens) (P40763 whole entry, looked up, the tested form may be a part): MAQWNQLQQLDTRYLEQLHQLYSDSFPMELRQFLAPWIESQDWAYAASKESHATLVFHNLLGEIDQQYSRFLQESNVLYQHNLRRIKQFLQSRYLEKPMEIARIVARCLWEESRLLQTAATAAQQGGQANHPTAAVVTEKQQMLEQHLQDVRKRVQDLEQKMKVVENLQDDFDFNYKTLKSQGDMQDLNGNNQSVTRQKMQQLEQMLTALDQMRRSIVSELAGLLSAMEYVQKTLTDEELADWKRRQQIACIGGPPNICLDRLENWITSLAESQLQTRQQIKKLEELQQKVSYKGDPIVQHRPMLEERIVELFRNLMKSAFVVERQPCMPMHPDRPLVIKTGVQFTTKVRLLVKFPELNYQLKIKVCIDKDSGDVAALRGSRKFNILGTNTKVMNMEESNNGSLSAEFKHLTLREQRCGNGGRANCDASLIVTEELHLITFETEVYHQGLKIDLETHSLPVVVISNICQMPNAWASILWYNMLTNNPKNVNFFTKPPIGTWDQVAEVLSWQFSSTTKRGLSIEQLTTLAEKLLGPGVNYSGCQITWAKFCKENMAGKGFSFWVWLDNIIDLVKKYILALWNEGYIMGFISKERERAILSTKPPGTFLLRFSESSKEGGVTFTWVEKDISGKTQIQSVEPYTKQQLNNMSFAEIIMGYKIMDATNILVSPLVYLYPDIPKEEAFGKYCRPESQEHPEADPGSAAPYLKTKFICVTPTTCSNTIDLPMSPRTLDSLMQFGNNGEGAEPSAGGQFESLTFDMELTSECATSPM
Sequence of Transcription factor Sp1 (Homo sapiens) (P08047 whole entry, looked up, the tested form may be a part): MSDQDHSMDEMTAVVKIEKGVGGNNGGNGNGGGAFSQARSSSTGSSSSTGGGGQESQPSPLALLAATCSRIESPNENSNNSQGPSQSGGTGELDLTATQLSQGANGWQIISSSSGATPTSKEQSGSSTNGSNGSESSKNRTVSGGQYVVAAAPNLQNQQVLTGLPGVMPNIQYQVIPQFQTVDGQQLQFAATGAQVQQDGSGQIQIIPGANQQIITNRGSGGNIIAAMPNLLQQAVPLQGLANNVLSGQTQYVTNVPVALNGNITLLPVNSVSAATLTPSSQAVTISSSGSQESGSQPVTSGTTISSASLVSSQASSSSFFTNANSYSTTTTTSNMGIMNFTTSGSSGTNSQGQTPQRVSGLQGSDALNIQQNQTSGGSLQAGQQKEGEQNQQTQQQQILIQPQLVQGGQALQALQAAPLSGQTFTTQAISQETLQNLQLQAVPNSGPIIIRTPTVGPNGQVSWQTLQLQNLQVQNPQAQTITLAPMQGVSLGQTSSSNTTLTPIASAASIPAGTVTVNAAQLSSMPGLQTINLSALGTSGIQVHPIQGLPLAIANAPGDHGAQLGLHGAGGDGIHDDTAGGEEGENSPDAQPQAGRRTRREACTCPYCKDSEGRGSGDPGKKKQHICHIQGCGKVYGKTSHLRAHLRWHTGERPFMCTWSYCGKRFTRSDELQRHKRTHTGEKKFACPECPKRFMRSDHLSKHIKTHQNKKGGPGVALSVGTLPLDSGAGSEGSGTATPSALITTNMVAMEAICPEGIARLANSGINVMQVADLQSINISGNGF
Sequence of Nuclear receptor subfamily 1 group I member 3 (Homo sapiens) (Q14994 whole entry, looked up, the tested form may be a part): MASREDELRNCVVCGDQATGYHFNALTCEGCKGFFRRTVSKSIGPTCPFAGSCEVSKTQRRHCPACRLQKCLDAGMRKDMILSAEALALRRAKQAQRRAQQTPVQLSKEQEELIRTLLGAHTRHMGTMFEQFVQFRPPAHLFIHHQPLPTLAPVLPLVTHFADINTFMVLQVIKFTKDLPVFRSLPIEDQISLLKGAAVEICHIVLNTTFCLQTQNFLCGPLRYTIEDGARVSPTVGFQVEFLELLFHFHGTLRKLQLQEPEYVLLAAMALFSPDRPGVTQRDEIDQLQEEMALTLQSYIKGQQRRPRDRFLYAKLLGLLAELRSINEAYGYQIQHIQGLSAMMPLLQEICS
Sequence of Steroid hormone receptor ERR1 (Homo sapiens) (P11474 whole entry, looked up, the tested form may be a part): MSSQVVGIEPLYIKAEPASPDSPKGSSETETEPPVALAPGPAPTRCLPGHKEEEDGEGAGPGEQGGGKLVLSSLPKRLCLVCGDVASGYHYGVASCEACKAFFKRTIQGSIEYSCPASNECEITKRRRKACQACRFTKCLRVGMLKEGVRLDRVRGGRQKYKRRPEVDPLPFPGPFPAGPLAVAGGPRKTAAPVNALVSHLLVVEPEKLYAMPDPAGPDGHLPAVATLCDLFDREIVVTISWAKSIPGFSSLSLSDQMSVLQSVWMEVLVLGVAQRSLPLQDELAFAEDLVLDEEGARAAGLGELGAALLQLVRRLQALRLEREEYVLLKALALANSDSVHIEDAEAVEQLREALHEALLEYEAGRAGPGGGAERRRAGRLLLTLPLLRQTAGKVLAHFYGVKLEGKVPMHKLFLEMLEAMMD

The term AC50 denotes the concentration at which the activity in the assay is half-maximal. For the compound `Oc1cccc2cccnc12`, the outcome in assay [1], in assay [2], in assay [3], in assay [4], in assay [5] and in assay [6] was inactive. Moreover, the call in [7], in [8], in assay [9], in assay [10], in assay [11] and in assay [12] was inactive. In addition, in assay [9], the half-maximal activity concentration (AC50) was 67.9 µM (active).
`CCCCCCCCc1ccc(O)cc1`: the result in [1], in assay [2], in assay [3], in assay [4], in [5] and in [6] was inactive. The compound was called inactive in assay [7], in [8], in [9], in assay [13], in [10] and in assay [14]. Besides, the result in [15], in [16], in assay [17] and in assay [12] was inactive. Besides, the half-maximal activity concentration (AC50) in [9] was 18.9 µM (active).
For `O=C/C=C/c1ccccc1`, the compound was called inactive in [1], in assay [2], in assay [3], in assay [4], in [5] and in assay [6]. The result in assay [7], in assay [8], in assay [13], in assay [10], in assay [15] and in [17] was inactive. The compound was classed as inactive in [11] and in [12]. In assay [9], the AC50 was 45.5 µM (active).
On to `CC(Br)C(=O)O` (stereo unspecified), for which the compound was classed as inactive in [1], in [2], in [3], in assay [4], in [5] and in assay [6]. The call in [7], in assay [8], in assay [9], in assay [13], in assay [18] and in assay [10] was inactive. Also, the compound was classed as inactive in [15] and in assay [16].
For `ClCc1ccccn1`, the result in [1], in assay [2], in assay [3], in assay [4], in assay [5] and in assay [6] was inactive. Also, the compound was classed as inactive in assay [7], in assay [8], in [9], in [13] and in assay [12]. The AC50 in assay [10] was 65.6 µM (active).
`C[C@@H](Oc1ccc(Cl)cc1Cl)C(=O)O`: the call in [1], in assay [2], in assay [3], in [4], in assay [5] and in assay [6] was inactive. In addition, the result in assay [7], in assay [8], in assay [9], in assay [10], in [15] and in assay [16] was inactive. Further, the compound was classed as inactive in [17].
`OCC(O)CCl` (stereo unspecified): the outcome in [1], in assay [2], in assay [3], in assay [4], in [5] and in [6] was inactive. For the same compound, the compound was classed as inactive in assay [7], in assay [8], in [9], in [10], in assay [16] and in assay [12].
Regarding `CCOP(=S)(OCC)SCCS(=O)(=O)CC`, the result in [1], in assay [2], in [3], in assay [4], in [5] and in [6] was inactive. In addition, the result in [7], in assay [8], in [9], in assay [19], in assay [10] and in assay [15] was inactive. In addition, the result in assay [17], in [11] and in [12] was inactive.
As to `O=P(O)(O)CN(CP(=O)(O)O)CP(=O)(O)O`, the compound was called inactive in assay [1], in assay [2], in [3], in [4], in assay [5] and in assay [6]. Besides, the call in [7], in assay [8], in assay [9], in assay [18], in [10] and in assay [15] was inactive. In addition, the result in [16], in assay [17] and in [12] was inactive.
